Anthrax LF inh2: blocks Bacillus anthracis lethal factor protease | actives 0.12% (n = 360,000) | multiplex microsphere protease cleavage assay, LF | inhibition, % at 10 µM | P15917 | AID 588501; note: plate controls were buffer without enzyme for full effect and enzyme alone for no effect
Autofluor counter: compound fluorescence in toxin protease inhibitor counterscreen; compound autofluorescence counterscreen, microsphere flow cytometry; hits give high values; fluorescence intensity (no concentration beside the values); actives 3.1% (n = 360,000); AID 624483; in the data active = fluorescence intensity above about 16000; inconclusive = no clear call, values can overlap the other calls
BoNT-F LC inh: BoNT F light chain protease inhibition; Multiplex microsphere protease cleavage assay, flow cytometry; actives 0.22% (n = 360,000); inhibition, % at 10 µM; AID 588497; in the data active = inhibition above about 35%, passing the limit was not always enough; inconclusive = no clear call, values can overlap the other calls; note: plate controls were buffer without enzyme for full effect and enzyme alone for no effect
MazF activator: activators of E. coli MazEF toxin-antitoxin RNase. FAM/BHQ RNA-DNA oligo cleavage fluorescence, 5 h. activation, % at 20 µM. actives 0.32% (n = 350,000). AID 504720; in the data active = activation above about 50%
Target sequence (P0AE70 whole entry, looked up): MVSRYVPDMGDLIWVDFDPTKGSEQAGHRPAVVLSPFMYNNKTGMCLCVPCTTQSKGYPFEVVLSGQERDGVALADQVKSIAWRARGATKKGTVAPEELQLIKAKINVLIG
BoNT A protease: BoNT A light chain protease inhibition | multiplex microsphere protease substrate cleavage, flow cytometry | inhibition, % at 10 µM | actives 0.17% (n = 360,000) | AID 588499; note: plate controls were buffer without enzyme for full effect and enzyme alone for no effect
* marks the source's active call; other numbers are inactive results; ? = inconclusive; . = no result given; + = active, no number. This is a sample that favours compounds with a hit; in the whole collection about 3.7% have one here. Cut-off read from the data, not from the text of the source, unless noted: active = inhibition above about 30%; inconclusive = no clear call, values can overlap the other calls; inactive = below that.

SMILES	Anthrax LF inh2	Autofluor counter	BoNT-F LC inh	MazF activator	BoNT A protease
CCc1ccc(C(=O)COc2ccc(NC(C)=O)cc2)cc1	-1	24015*	-2	8	0
Cc1ccc(NC(C#N)c2ccccc2OCc2ccccc2)cc1 (stereo unspecified)	-2	23322*	-7	1	?
CCNC(=O)C1(C)CCCN1C(=O)c1c(F)cccc1F (stereo unspecified)	-3	3074	-5	.	0
O=C(CC1Nc2ccccc2NC1=O)Nc1cc(Cl)cc(Cl)c1 (stereo unspecified)	0	22648*	-8	-1	-6
CCCCNC(=O)c1cc(C)nc2ccccc12	-2	4239	0	4	1
Cc1ccc(C)c(OCCC(=O)OCC(=O)Nc2ccc(N3CCOCC3)cc2)c1	0	5896	9	-3	4
CCc1ccc(S(=O)(=O)NCc2ccc(C(=O)NCCN(Cc3ccccc3)C(C)C)cc2)cc1	-1	3622	-4	.	0
CCC(=O)N1CCN(c2ccccc2NC(=O)Cc2ccc(Cl)cc2)CC1	-13	6340	-1	-11	0
O=C(NC(=S)Nc1cccc2[nH]ncc12)c1ccccc1	-4	4477	-9	-3	-2
CCN(CC)CCNC(=O)c1ccc(NC(=O)Cc2ccsc2)cc1	3	6089	0	2	0
COc1ccc(COC(=O)CCc2cc(OC)c(OC)c(OC)c2)cc1F	-7	3209	-6	-2	0
N#Cc1nc(-c2ccco2)oc1N1CCN(c2ccccc2)CC1	-2	3193	6	-1	0
Oc1ccc(C(=S)N2CCCCC2)cc1Cl	-2	24104*	-6	-6	-2
COc1ccc(Nc2ncnc3sc(-c4ccccc4)cc23)cc1	3	19970*	-2	-2	?
Cc1c(C(N)=O)sc2ncn(CC(=O)N3CCC(C)CC3)c(=O)c12	-6	22473*	1	-5	1
COc1ccc(C2C(C(=O)c3sc(C)nc3C)=C(O)C(=O)N2CCCn2ccnc2)cc1OC (stereo unspecified)	-1	20435*	-2	1	0
CCN(CC)c1nc2ccccc2nc1C(C#N)C(=O)NCCc1ccccc1 (stereo unspecified)	6	9110	0	+	2
CCc1ccc(CCC(=O)Nc2nccs2)o1	2	21884*	4	5	1
FC(F)(F)c1cccc(Cn2nnnc2-c2cc(Cl)cc(Cl)c2)c1	-2	16997*	-3	-3	?
O=C(CCNc1ccccc1)c1cccc([N+](=O)[O-])c1	-9	20571*	4	4	7
O=S1(=O)CC(N2CCCCC2)CN1CCc1ccccc1 (stereo unspecified)	-8	4179	-15	.	-1
C[C@H]1CNC(=O)c2c(C(=O)N[C@@H](Cc3c[nH]c4ccccc34)C(=O)OC(C)(C)C)ncn21	-3	3040	-6	8	-1
O=C(Nc1ccc(NC(=O)c2cccs2)cc1)c1ccc2c(c1)OCCO2	-3	4743	4	-8	2
CCOc1cc(NC(=S)Nc2cccc(OC)c2)c(OCC)cc1NC(=O)C(C)C	-6	23255*	-3	2	?
COc1cccc(C2=NOC(C(=O)Nc3cccc(C(C)=O)c3)C2)c1 (stereo unspecified)	-3	19143*	11	-15	9
SMILES	Anthrax LF inh2	Autofluor counter	BoNT-F LC inh	MazF activator	BoNT A protease
CCN1C/C(=C/c2ccc(N3CCOCC3)cc2)C(=O)/C(=C/c2ccc(N3CCOCC3)cc2)C1	22	4303	-8	-178	37*
CO/N=C/NC(=O)c1cn(-c2ccc(F)cc2)c(=O)c2ccccc12	-4	16209*	-2	9	-1
O=C(c1cc(-c2cccs2)on1)N1CCN(c2ccc(F)cc2)CC1	-6	21562*	-4	-3	-4
CCOP(=O)(OCC)c1nc(/C=C/c2ccccc2)oc1NCc1ccc(OC)cc1	-14	24914*	-7	0	-6
COc1ccc(NC(=O)C2CC(=O)OC2c2ccccc2)cc1 (stereo unspecified)	0	2428	30	0	5
O=C(c1cccc2c1-c1ccccc1/C2=N/O)N1CCCCC1	3	20508*	-3	2	?
CCN(CC)CCN1C(=O)c2oc3ccc(F)cc3c(=O)c2C1c1ccncc1 (stereo unspecified)	-13	5086	-10	2	-1
O=[N+]([O-])c1ccc(N2CCN(c3ccc(Cl)nn3)CC2)c(Cl)c1	0	20451*	-4	9	-2
Cn1c(CCN2CCN(c3ccc(F)cc3)CC2)nc2cc(NC(=O)c3ccco3)ccc21	-2	24006*	-4	3	0
COc1ccc(CC(=O)NC2CCCCCC2)c(OC)c1	-11	3695	-3	5	-4
O=C/C(=C\Nc1ccccn1)c1nc2cc(Cl)ccc2o1	-5	3820	2	11	1
CCOC(=O)[C@]12CCC=C1N(Cc1ccc(Cl)cc1Cl)C(=O)[C@H](CC(=O)NCc1cccs1)C2	-4	4172	-6	.	0
COc1cccc(-c2cc(C(=O)Nc3ccccc3SC)no2)c1	1	16463*	-1	-2	?
CCCNC(=O)Cc1ccsc1	0	21829*	3	5	3
CCN1C(=O)NC(=O)/C(=C\c2cn(CC(=O)N3CCCCC3)c3ccccc23)C1=O	0	5727	-12	117*	-4
Cc1cc(Cn2nnc(-c3ccc(Br)cc3)n2)cc(C)c1O	-2	3982	-7	-4	-1
COc1cccc(C(=O)N2CCN(C(=O)C3COc4ccccc4O3)CC2)c1 (stereo unspecified)	-2	5329	6	7	0
Cc1ccc(N2CCN(CCc3nc4cc(NC(=O)c5ccco5)ccc4n3C)CC2)cc1	-6	24375*	-4	4	-2
COc1ccc(S(=O)(=O)N2CCC3CC2c2c(-c4ccc(C(F)(F)F)cc4)cccc23)cc1 (stereo unspecified)	6	5492	5	.	-1
COc1cc(C2C(C#N)=C(N)Oc3cc(N(C)C)ccc32)cc2c1OCO2 (stereo unspecified)	-1	7806	-3	64*	1
COc1ccc(C2CC(C(F)(F)F)n3nc(C(=O)O)c(Cl)c3N2)cc1OC (stereo unspecified)	0	2138	-5	3	0
CCCc1[nH]nc2c1C(c1ccc(O)c(OC)c1)C(C#N)=C(N)O2 (stereo unspecified)	0	10449	-3	53*	0
COC(=O)COC(=O)CC(CC(N)=O)c1ccccc1 (stereo unspecified)	-1	22984*	1	7	1
Cc1c(Cl)cccc1NC(=O)CCN1CCCCCC1	19	8142	-10	-2	-2
COc1cccc(-c2nc(CS(=O)CC(=O)NC3CCCCC3)c(C)o2)c1 (stereo unspecified)	-1	4639	-5	12	0
Cc1csc(=O)n1CCC(=O)OCC(=O)NNC(=O)c1ccc(Cl)cc1	.	.	.	-3	.
Cc1cn(CC(=O)N2CCN(c3ccccn3)CC2)c(=O)[nH]c1=O	0	3902	-3	1	0
